# Reference: PubChem BioAssay (Tox21)
# Values joined by “and” are separate entries in the source; they are usually repeats but may differ in a detail not shown here. Equal values may be shown once. Results filed as inconclusive are left out. Entries that show only a call come without a potency. More than one record can exist for a structure, and the calls need not agree. Active and inactive are the calls of the source. Unless noted, the call rests on the fitted dose curve; in most records, active means well fitted curve in the direction sought with a large enough effect in the repeat runs; inconclusive means weak or mixed curves; inactive means no such curve, though single readings can be large; an effect the other way counts as inactive or inconclusive.
# What was measured:
# [1] = qHTS assay to identify small molecule agonists of the estrogen receptor beta (ER-beta) signaling pathway - cell viability counter screen (AID 1259380); further: nearly all actives have a fitted effect of over 30% in size; further: potency means the concentration at half of the fitted maximal effect
# Outline: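 Viability of ER-beta-UAS-bla HEK293T cells was determined by CellTiter-Glo luminescence following 16 hr treatment with test compounds at 37C.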
# [2] = qHTS assay to identify small molecule antagonists of the estrogen receptor beta (ER-beta) signaling pathway - cell viability counter screen (AID 1259382); further: nearly all actives have a fitted effect of over 55% in size; further: potency means the concentration at half of the fitted maximal effect;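 on activity change, negative = cytotoxicity: HEK293T cells carrying ER-beta-UAS-bla reporter stimulated with estradiol; series mostly up to about 92 µM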
# Outline: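 Tox21 10K library tested in qHTS format on ER-beta-bla HEK293T cells stimulated with 1nM E2; 16 hr treatment at 37C. Same-well CellTiter-Glo luminescence served as the cell viability measure.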
# [3] = biological target: Estrogen receptor (Homo sapiens) (UniProt P03372); experiment: qHTS assay to identify small molecule agonists of the estrogen receptor alpha (ER-alpha) signaling pathway in the presence of an antagonist (AID 1259383; calls by dose curve; further: top concentration of the series differs between compounds; nearly all actives have a fitted effect of over 15% in size)
# Chain of Estrogen receptor (Homo sapiens) (P03372 whole entry, looked up): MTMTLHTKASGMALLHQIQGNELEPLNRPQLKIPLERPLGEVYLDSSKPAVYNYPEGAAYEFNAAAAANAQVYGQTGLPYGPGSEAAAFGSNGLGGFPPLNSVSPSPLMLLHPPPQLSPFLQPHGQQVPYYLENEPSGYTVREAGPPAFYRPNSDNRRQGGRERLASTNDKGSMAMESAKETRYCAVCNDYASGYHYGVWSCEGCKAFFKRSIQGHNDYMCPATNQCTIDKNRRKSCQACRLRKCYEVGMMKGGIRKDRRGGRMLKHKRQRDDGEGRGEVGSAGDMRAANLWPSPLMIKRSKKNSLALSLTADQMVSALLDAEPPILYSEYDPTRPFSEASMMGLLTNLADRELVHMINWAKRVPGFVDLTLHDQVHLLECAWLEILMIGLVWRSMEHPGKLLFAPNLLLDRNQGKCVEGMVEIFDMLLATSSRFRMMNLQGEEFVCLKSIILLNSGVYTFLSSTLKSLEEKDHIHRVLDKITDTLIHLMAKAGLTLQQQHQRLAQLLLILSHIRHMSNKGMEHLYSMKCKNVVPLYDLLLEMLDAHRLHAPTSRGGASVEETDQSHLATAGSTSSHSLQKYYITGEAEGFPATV
# Outline: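 In VM7Luc4E2 cells, 4,000 per well, compounds at 15 concentrations were co-incubated 22hr at 37C with 10.0nM final ICI-182,780. Luminescence from the stably transfected 4×ERE-luciferase reporter was recorded 30min after ONE-Glo addition.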
# [4] = qHTS assay to identify small molecule agonists of the estrogen receptor alpha (ER-alpha) signaling pathway in the presence of an antagonist - cell viability counter screen (AID 1259386);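 further: cells exposed to compounds for 22 h at 37 °C before the viability read; nearly all actives have a fitted effect of over 30% in size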; further: potency means the concentration at half of the fitted maximal effect; on activity change, negative = cytotoxicity: series mostly up to about 92 µM
# Outline: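 Fluorescent CellTiter-Fluor viability signal from VM7Luc4E2 cells, with the reagent added during the final hour of a 22hr compound exposure at 37C in the presence of 10.0nM ICI-182,780.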
# [5] = biological target: Progesterone receptor (Homo sapiens) (UniProt P06401); experiment: qHTS assay to identify small molecule agonists of the progesterone receptor (PR) signaling pathway (AID 1346784; calls by dose curve; further: nearly all actives have a fitted effect of over 30% in size; further: potency means the concentration at half of the fitted maximal effect)
# Chain of Progesterone receptor (Homo sapiens) (P06401 whole entry, looked up): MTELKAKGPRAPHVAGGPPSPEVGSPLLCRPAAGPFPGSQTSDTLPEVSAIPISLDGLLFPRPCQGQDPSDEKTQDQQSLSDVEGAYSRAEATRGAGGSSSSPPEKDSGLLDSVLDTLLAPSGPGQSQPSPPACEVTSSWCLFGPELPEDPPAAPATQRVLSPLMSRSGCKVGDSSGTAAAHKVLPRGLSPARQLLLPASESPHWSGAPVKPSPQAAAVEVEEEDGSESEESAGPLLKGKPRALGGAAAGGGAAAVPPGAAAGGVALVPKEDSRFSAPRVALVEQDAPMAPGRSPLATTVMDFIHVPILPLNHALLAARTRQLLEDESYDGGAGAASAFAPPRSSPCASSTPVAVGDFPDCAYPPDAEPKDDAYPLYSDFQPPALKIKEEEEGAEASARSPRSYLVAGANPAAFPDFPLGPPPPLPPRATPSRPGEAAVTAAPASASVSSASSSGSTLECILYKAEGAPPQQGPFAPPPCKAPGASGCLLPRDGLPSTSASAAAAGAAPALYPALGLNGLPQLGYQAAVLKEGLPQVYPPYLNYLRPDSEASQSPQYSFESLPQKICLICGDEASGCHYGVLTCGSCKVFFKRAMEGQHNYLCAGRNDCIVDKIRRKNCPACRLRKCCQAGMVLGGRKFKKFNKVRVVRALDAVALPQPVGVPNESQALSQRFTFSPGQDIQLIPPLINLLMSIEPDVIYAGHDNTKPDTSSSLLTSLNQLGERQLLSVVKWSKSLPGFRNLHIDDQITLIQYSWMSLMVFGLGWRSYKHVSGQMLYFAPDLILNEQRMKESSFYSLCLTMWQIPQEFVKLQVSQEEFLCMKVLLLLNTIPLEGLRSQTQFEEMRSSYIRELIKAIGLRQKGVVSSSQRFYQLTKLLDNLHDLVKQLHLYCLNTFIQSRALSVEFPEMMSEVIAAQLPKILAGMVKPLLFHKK
# Outline: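 Agonist qHTS: compounds pinned onto 3,000 PR-UAS-bla HEK 293T cells per well in charcoal-stripped serum medium, 16hr at 37C, then beta-lactamase activity measured by LiveBLAzer FRET fluorescence after 2 hours at room temperature.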
# [6] = biological target: Progesterone receptor (Homo sapiens) (UniProt P06401); experiment: qHTS assay to identify small molecule antagonists of the progesterone receptor (PR) signaling pathway (AID 1346795; active means well fitted inhibition curve with a large enough effect in the signal ratio in the repeat runs, not every such curve was filed as active; the % refers to the signal ratio; further: potency means the concentration at half of the fitted maximal effect)
# Outline: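 Antagonist mode with agonist R5020 at 1 nM final and 16 hr incubation at 37C. Reporter was beta-lactamase driven by UAS in HEK293T (PR-UAS-bla), 2% charcoal-stripped serum; signal from LiveBLAzer FRET substrate, 2 hr at room temperature.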
# [7] = qHTS assay to identify small molecule agonists of the progesterone receptor (PR) signaling pathway - cell viability counter screen (AID 1346799; calls by dose curve; further: nearly all actives have a fitted effect of over 45% in size)
# Outline: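 Cytotoxicity measured by CellTiter-Glo luminescence (30 min, RT) in the same wells as the PR beta-lactamase agonist read. Those HEK293T cells had 16 h compound treatment at 37 C in 2% charcoal-stripped FBS medium.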
# [8] = qHTS assay to identify small molecule antagonists of the TGF-beta/Smad signaling pathway - cell viability counter screen (AID 1346824); further: nearly all actives have a fitted effect of over 50% in size
# Outline: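 SBE-bla HEK 293T cells, incubated overnight, then compound plus 0.25 ng/mL TGF-beta1 (stock added) for 5 hr at 37 C. Viability was read in the same wells by CellTiter-Glo luminescence after 30 min at room temperature.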
# [9] = qHTS assay to identify small molecule agonists of the TGF-beta/Smad signaling pathway - cell viability counter screen (AID 1346829); further: top concentration of the series differs between compounds; nearly all actives have a fitted effect of over 45% in size
# Outline: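 CellTiter-Glo luminescence readout; SBE-bla HEK 293T cells, overnight plating, compound 5 hr at 37 C/5% CO2, then bla substrate 2 hr RT, then CellTiter-Glo 30 min RT.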
# [10] = qHTS assay to identify small molecule agonists of the TGF-beta/Smad signaling pathway (AID 1346859; active means well fitted activation curve with a large enough effect in the signal ratio in the repeat runs, not every such curve was filed as active; the % refers to the signal ratio; further: series mostly up to about 77 µM)
# Outline: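 Fluorescence (ex 405 nm; em 460 and 530 nm) was read 2 h after LiveBLAzer FRET substrate at RT. The preceding compound treatment of overnight-plated SBE-bla HEK293T cells lasted 5 h at 37 C.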
# [11] = biological target: Thyrotropin-releasing hormone receptor (Homo sapiens) (UniProt P34981); experiment: qHTS assay to identify small molecule antagonists of the thyrotropin-releasing hormone receptor (TRHR) signaling pathway (AID 1346877; active means well fitted inhibition curve with a large enough effect in the repeat runs, not every such curve was filed as active; further: potency means the concentration at half of the fitted maximal effect)
# Chain of Thyrotropin-releasing hormone receptor (Homo sapiens) (P34981 whole entry, looked up): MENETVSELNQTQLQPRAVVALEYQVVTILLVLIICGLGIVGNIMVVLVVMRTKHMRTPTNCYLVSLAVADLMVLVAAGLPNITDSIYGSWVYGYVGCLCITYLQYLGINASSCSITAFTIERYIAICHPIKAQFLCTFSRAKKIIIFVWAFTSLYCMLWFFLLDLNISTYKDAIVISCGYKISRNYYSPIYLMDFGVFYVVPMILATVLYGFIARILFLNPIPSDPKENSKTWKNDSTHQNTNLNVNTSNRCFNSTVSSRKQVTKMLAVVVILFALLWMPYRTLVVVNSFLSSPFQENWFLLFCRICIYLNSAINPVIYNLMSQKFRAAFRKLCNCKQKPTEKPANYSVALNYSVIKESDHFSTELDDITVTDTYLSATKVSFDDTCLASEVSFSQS
# Outline: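 In this cell-based calcium flux format, HEK293 cells expressing TRHR received test compound for 5 min before the agonist TRH (1 nM final). Dye loading lasted 2 h at 37 °C.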
# [12] = biological target: Thyrotropin-releasing hormone receptor (Homo sapiens) (UniProt P34981); experiment: qHTS assay to identify small molecule agonists of the thyrotropin-releasing hormone receptor (TRHR) signaling pathway (AID 1346891; calls by dose curve; further: potency means the concentration at half of the fitted maximal effect; on activation: series mostly up to about 58 µM)
# Outline: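 Agonist-mode intracellular calcium readout: kinetic fluorescence over 3 min at 1 s intervals after compound addition to TRHR-HEK293 cells (18 h seeded, 2 h dye-loaded at 37 C). Fifteen concentrations, triplicates.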
# [13] = Human pregnane X receptor (PXR) small molecule agonists, qHTS cell viability counter screen (AID 1346977); further: nearly all actives have a fitted effect of over 50% in size; further: potency means the concentration at half of the fitted maximal effect
# Outline: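 Same-well viability read: CellTiter-Fluor added after 23 hr compound exposure, fluorescence measured 1 hr later. Cells were PXR-Luc HepG2 seeded at 2,000/well in 5% charcoal-stripped FBS medium, rested 5 hr before dosing at 37 C.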
# [14] = qHTS assay to identify small molecule agonists of the androgen receptor (AR) signaling pathway in the presence of an antagonist - cell viability counter screen (AID 1259379);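 further: MDA-kb2 human breast cancer cells carrying an MMTV luciferase reporter; series mostly up to about 92 µM; nearly all actives have a fitted effect of over 25% in size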
# Outline: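 In MDA-kb2 cells (human breast carcinoma, MMTV-luciferase), compounds at 15 concentrations plus 3.0uM nilutamide; 16 hr, 37C, 0% CO2; CellTiter-Fluor fluorescence read for viability.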
# [15] = qHTS assay to identify small molecule agonists or antagonists of the thyroid stimulating hormone receptor (TSHR) signaling pathway - wild type cell line counter screen (AID 1259384; calls by dose curve; further: potency means the concentration at half of the fitted maximal effect)
# Outline: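 Wild-type Hek293 cells, 800/well, 18 h at 37C, then compound with Ro20-1724 for 30 min RT. cAMP by HTRF (cAMP-d2/anti-cAMP cryptate), 1 h RT, fluorescence read. 15 concentrations, triplicates.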
# [16] = biological target: Thyrotropin receptor (Homo sapiens) (UniProt P16473); experiment: qHTS assay to identify small molecule antagonists of the thyroid stimulating hormone receptor (TSHR) signaling pathway (AID 1259385; calls by dose curve; further: nearly all actives have a fitted effect of over 20% in size; further: potency means the concentration at half of the fitted maximal effect)
# Chain of Thyrotropin receptor (Homo sapiens) (P16473 whole entry, looked up): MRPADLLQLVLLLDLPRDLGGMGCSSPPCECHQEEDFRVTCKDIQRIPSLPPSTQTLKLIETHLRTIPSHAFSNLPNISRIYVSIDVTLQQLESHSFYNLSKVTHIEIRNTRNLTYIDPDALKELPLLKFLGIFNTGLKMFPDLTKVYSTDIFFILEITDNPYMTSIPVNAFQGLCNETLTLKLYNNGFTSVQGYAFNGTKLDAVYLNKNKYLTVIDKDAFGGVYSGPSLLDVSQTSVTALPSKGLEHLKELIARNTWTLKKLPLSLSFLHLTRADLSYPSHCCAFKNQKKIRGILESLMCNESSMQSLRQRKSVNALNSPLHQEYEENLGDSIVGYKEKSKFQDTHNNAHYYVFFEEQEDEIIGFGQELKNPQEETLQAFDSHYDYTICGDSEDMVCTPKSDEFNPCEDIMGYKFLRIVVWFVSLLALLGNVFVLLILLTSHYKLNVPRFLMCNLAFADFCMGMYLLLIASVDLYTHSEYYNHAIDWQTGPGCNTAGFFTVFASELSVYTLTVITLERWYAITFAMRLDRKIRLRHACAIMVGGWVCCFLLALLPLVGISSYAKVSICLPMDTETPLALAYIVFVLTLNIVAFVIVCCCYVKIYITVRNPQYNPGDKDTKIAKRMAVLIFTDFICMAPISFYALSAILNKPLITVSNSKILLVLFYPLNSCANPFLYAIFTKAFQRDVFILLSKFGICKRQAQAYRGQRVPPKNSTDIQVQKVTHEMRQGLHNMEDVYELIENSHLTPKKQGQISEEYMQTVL
# Outline: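 TSHR-HEK293 cells (800/well) plated 18 h, then compounds with Ro20-1724 and TSH at 1.5 ng/mL final, 30 min at room temperature. cAMP quantified by HTRF (cAMP-d2/anti-cAMP-cryptate, 1 h); 15 concentrations in triplicate.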
# [17] = qHTS assay to identify small molecule antagonists of the progesterone receptor (PR) signaling pathway - cell viability counter screen (AID 1346798); further: series mostly up to about 92 µM; nearly all actives have a fitted effect of over 50% in size
# Outline: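 Cytotoxicity read as CellTiter-Glo luminescence (30 min, room temperature) in the same wells as the beta-lactamase readout. HEK293T PR-UAS-bla cells in charcoal-stripped 2% FBS received compound and R5020, then 16 h at 37C, 5% CO2.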
# [18] = biological target: Androgen receptor (Homo sapiens) (UniProt P10275); experiment: qHTS assay to identify small molecule agonists of the androgen receptor (AR) signaling pathway in the presence of an antagonist (AID 1259381; calls by dose curve; further: nearly all actives have a fitted effect of over 15% in size)
# Chain of Androgen receptor (Homo sapiens) (P10275 whole entry, looked up): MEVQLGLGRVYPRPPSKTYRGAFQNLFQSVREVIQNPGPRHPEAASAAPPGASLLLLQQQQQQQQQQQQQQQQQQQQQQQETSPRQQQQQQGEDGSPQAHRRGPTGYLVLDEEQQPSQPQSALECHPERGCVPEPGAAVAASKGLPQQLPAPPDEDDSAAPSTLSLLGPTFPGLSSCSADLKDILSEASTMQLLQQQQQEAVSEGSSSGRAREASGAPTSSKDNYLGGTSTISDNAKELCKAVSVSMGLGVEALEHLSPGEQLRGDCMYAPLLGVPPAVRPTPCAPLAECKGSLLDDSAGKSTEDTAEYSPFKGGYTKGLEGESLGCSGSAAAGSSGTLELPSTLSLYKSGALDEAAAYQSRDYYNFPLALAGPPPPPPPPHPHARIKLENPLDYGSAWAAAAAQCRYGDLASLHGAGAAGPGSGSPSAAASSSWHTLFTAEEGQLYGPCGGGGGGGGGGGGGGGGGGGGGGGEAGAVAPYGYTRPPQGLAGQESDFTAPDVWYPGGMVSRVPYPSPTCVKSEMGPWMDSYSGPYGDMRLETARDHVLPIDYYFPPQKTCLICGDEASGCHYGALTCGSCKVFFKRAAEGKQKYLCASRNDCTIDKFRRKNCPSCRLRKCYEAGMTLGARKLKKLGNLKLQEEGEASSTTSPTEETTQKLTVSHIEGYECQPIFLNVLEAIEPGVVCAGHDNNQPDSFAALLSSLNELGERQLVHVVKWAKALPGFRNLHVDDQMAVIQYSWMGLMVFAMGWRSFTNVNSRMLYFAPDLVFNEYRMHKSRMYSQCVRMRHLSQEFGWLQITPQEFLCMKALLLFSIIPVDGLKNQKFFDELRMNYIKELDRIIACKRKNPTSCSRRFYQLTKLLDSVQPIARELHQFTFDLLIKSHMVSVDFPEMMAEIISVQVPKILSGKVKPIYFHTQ
# Outline: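 Here, 15-concentration compound series were pin-transferred onto MDA-kb2 MMTV-luciferase cells already dosed with nilutamide (3.0uM final). After 16hr at 37C, ONE-Glo was added and luminescence read 30min later at room temperature.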
Compound,Potency [1],Potency [2],Potency [3],Potency [4],Potency [5],Potency [6],Potency [7],Potency [8],Potency [9],outcome [10],Potency [11],Potency [12],Potency [13],Potency [14],Potency [15],Potency [16],Potency [17],"activity change, negative = cytotoxicity [4]",activation [5],Potency [18]
Nc1cc(Cl)c(N)c(Cl)c1,inactive,inactive,inactive,inactive,inactive,inactive,inactive,inactive,inactive,inactive,inactive,inactive,inactive,,,,,,,
O=C(O)c1cc(=O)[nH]c(=O)[nH]1,inactive,,,inactive,inactive,inactive,inactive,,inactive,inactive,,,inactive,inactive,inactive,inactive,,,,
C[C@]12CC[C@@H]3c4ccc(O)cc4CC[C@H]3[C@@H]1CC[C@H]2O,,,,inactive,inactive,,,inactive,inactive,inactive,inactive,inactive,inactive,inactive,inactive,31.2 µM (active),,,,
NC[C@H](O)c1ccc(O)c(O)c1,inactive,inactive,,inactive,inactive,inactive,,inactive,inactive,inactive,,,inactive,inactive,,,inactive,,,
C[N+](C)(C)CCO,inactive,,,inactive,inactive,inactive,inactive,inactive,inactive,inactive,,,inactive,inactive,inactive,inactive,,,,
CCCCCC1C(=O)CCC1CC(=O)OC (centres undefined),inactive,,inactive,inactive,inactive,inactive,inactive,,inactive,inactive,inactive,inactive,inactive,inactive,inactive,inactive,,,,
OC[C@@H](O)[C@@H](O[C@@H]1O[C@H](CO)[C@H](O)[C@H](O)[C@H]1O)[C@H](O)[C@@H](O)CO,inactive,,,inactive,,,,,inactive,inactive,,,inactive,inactive,inactive,inactive,inactive,,,
CNC[C@H](O)c1ccc(O)c(O)c1,inactive,,inactive,,4.33 µM (active),inactive,,inactive,inactive,inactive,inactive,inactive,inactive,inactive,1.66 µM (active) and 111 nM (active),inactive,inactive,-2.01% [at 19 µM] (inactive),-0.635% [at 19 µM] (inactive),
C[C@]12C=CC(=O)C=C1CC[C@H]1[C@@H]3C[C@@H](O)[C@](O)(C(=O)CO)[C@@]3(C)C[C@H](O)[C@@]12F,inactive,inactive,,inactive,inactive,inactive,,inactive,inactive,inactive,,,inactive,,inactive,inactive,,,,
O=C(O)CCCCCCCCCCCC(=O)O,inactive,inactive,,inactive,inactive,inactive,,inactive,inactive,,inactive,inactive,inactive,,inactive,inactive,inactive,,,
C=C[C@H]1CN2CC[C@H]1C[C@H]2[C@H](O)c1ccnc2ccc(OC)cc12,inactive,,,inactive,inactive,inactive,inactive,,inactive,inactive,inactive,inactive,30.6 µM (active),inactive,,,,,,
CCCCCCOCCOCCO,inactive,inactive,,inactive,inactive,inactive,inactive,inactive,inactive,inactive,,,inactive,,inactive,inactive,inactive,,,
Cc1cccc(Nc2ccccc2C(=O)O)c1C,inactive,inactive,,inactive,inactive,,inactive,inactive,inactive,inactive,inactive,inactive,inactive,inactive,,,inactive,,,
CC(C)(C)c1cccc(C(C)(C)C)c1O,inactive,,inactive,inactive,inactive,inactive,,inactive,inactive,inactive,,,inactive,inactive,inactive,inactive,,,,
C/C=C/C(=O)N(CC)c1ccccc1C,inactive,,,inactive,inactive,inactive,inactive,,inactive,inactive,inactive,inactive,inactive,inactive,inactive,inactive,inactive,,,
CCCCCCCCCCC(CO)CCCCCCCC (centres undefined),inactive,inactive,,inactive,,,inactive,inactive,inactive,inactive,,,inactive,,inactive,inactive,,,,
CC(C)(Oc1ccc(Cl)cc1)C(=O)O,inactive,inactive,,inactive,inactive,inactive,inactive,,inactive,inactive,,,inactive,inactive,inactive,inactive,,,,
CC[C@]12CCCN3CCc4c(n(c5ccccc45)[C@@](O)(C(=O)OC)C1)[C@@H]32,inactive,,,inactive,inactive,inactive,inactive,inactive,inactive,inactive,,,inactive,,,,,,,inactive
C=CCNCC=C,inactive,,inactive,inactive,inactive,inactive,inactive,inactive,inactive,inactive,inactive,inactive,inactive,,,,inactive,,,
NCCN,inactive,,,inactive,inactive,,inactive,,inactive,inactive,,,inactive,inactive,inactive,inactive,,,,
Nc1ccc(N)c(Cl)c1,61 µM (active) and 61.1 µM (active),68.5 µM (active) and 61.1 µM (active),,61.1 µM (active),inactive,27.3 µM (active),inactive,inactive,inactive,inactive,inactive and 30.2 µM (active),inactive and 4.9 µM (active),,,,,inactive,,,
Oc1c(Cl)ccc(Cl)c1Cl,,inactive,,inactive,,inactive,,inactive,inactive,inactive,inactive,inactive,inactive,,,,,,,
[Na+],inactive,,inactive,inactive,inactive,inactive,inactive,,inactive,inactive,,,inactive,inactive,,,inactive,,,
CC/C(=C(/CC)c1ccc(O)cc1)c1ccc(O)cc1,60.6 µM (active) and 61.1 µM (active),60.6 µM (active) and inactive,,inactive,inactive,12.2 µM (active),,,inactive,inactive,inactive,inactive,inactive,,inactive,inactive,,,,
CC(C)[N+](C)(CCOC(=O)C1c2ccccc2Oc2ccccc21)C(C)C,inactive,,,inactive,inactive,inactive,inactive,inactive,inactive,inactive,inactive,inactive,inactive,inactive,inactive,inactive,inactive,,,
C[C@]12CC[C@@H]3c4ccc(O)cc4CC[C@H]3[C@@H]1CC[C@@H]2O,,inactive,,inactive,,,,inactive,inactive,inactive,inactive,inactive,inactive,inactive,inactive,,,,,
Nc1ccc2c(c1)C(=O)c1ccccc1C2=O,,inactive,,inactive,inactive,inactive,inactive,inactive,inactive,inactive,inactive,inactive,,,,,inactive,,,
